Assay results published in PubChem BioAssay (NCATS).
Values joined by “and” are separate entries in the source; they are usually repeats but may differ in a detail not shown here. Equal values may be shown once. Results filed as inconclusive are left out. Entries that show only a call come without a potency. More than one record can exist for a structure, and the calls need not agree. Active and inactive are the calls of the source. Unless noted, calls follow the shape of the dose curve; as a rule, active = well fitted curve in the direction sought with a large enough effect; inconclusive = small, poorly fitted or top-dose-only effect, or another doubt; inactive = no such curve, though single readings can be large; an effect the other way counts as inactive or inconclusive.

Assays:
UISO = assay: qHTS assay to identify novel small-molecules to repurpose for Merkel cell carcinoma treatment (AID 1296009); settings: MCC and control cell lines, CellTiter-Glo viability, 72 h; series mostly up to 46 µM; also: nearly all actives have a fitted effect of over 60% in size; also: potency is read from the fitted curve at half-maximal effect
Outline: (§1)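 72 hr, 37 degree celsius; NPC 8-pt / MIPE 11-pt dose response; compound pinned in DMSO; CellTiter-Glo, 10 min RT, luminescence; normalized to no-cell and DMSO controls.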

WaGa = assay: as above; settings: MCC and control cell lines, CellTiter-Glo viability, 72 h; series mostly up to 46 µM
Outline: as §1

C33A = assay: Primary qHTS to identify gynecologic anti-cancer compounds using libraries of approved drugs and bioactive compounds (AID 1345084); settings: Gynecologic cancer cell panel viability, ATPlite luminescence, 48 h; series mostly up to 57.5 µM; also: nearly all actives have a fitted effect of over 55% in size; also: potency is read from the fitted curve at half-maximal effect
Outline: (§2)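 Cells, 1,000 per well, plated 16 h, then exposed 48 h at 37 C to compounds. Viability by ATPlite luminescence after 15 min at room temperature.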

CAOV3 = assay: as above; settings: Gynecologic cancer cell panel viability, ATPlite luminescence, 48 h; series mostly up to 57.5 µM
Outline: as §2

CASKI = assay: as above; settings: Gynecologic cancer cell panel viability, ATPlite luminescence, 48 h; series mostly up to 57.5 µM
Outline: as §2

Es-2 = assay: as above; settings: Gynecologic cancer cell panel viability, ATPlite luminescence, 48 h; series mostly up to 57.5 µM
Outline: as §2

HeLa = assay: as above; settings: Gynecologic cancer cell panel viability, ATPlite luminescence, 48 h; series mostly up to 57.5 µM
Outline: as §2

Hek293T = assay: as above; settings: Gynecologic cancer cell panel viability, ATPlite luminescence, 48 h, control line for the selectivity index; series mostly up to 57.5 µM
Outline: as §2

OV90 = assay: as above; settings: Gynecologic cancer cell panel viability, ATPlite luminescence, 48 h; series mostly up to 57.5 µM
Outline: as §2

PA-1 = assay: as above; settings: Gynecologic cancer cell panel viability, ATPlite luminescence, 48 h; series mostly up to 57.5 µM
Outline: as §2

SKOV3 = assay: as above; settings: Gynecologic cancer cell panel viability, ATPlite luminescence, 48 h; series mostly up to 57.5 µM
Outline: as §2

Tov-21-G = assay: as above; settings: Gynecologic cancer cell panel viability, ATPlite luminescence, 48 h; series mostly up to 57.5 µM
Outline: as §2

Tov112D = assay: as above; settings: Gynecologic cancer cell panel viability, ATPlite luminescence, 48 h; series mostly up to 57.5 µM
Outline: as §2

[1] = Drug repurposing screens with cells derived from glioblastoma tumor samples (AID 1345199); settings: GBM patient neurospheres viability, ATP luminescence, 48 h; also: nearly all actives have a fitted effect of over 40% in size; also: potency is read from the fitted curve at half-maximal effect
Outline: (§3)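 Four patient lines of CD133+ GBM neurospheres were screened at several concentrations; hits were retested in those lines plus three slower-growing GBM lines, using 48-hour treatment and ATP-based viability.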

astro = assay: as above; settings: viability, ATP luminescence, 48 h; series mostly up to 45.9 µM
Outline: as §3

[2] = biological target: Nuclear receptor subfamily 1 group I member 2 (Rattus norvegicus) (UniProt Q9R1A7); assay: qHTS assay for small molecule activators of the rat pregnane X receptor (rPXR) signaling pathway (AID 651751; call rule not given here); settings: rPXR reporter cells, luciferase (One-Glo), 24 h
[3] = qHTS assay to identify inhibitors of the type 1 interferon - major histocompatibility complex class I in skeletal muscle: Counter screen cell viability and HiBit confirmation (AID 1347412); settings: iHSKM muscle cells + IFN-b, HiBiT or CellTiter-Glo, 24 h; Potency: HiBiT; Viability, at 45.9 µM (top of the series); also: nearly all actives have a fitted effect of over 60% in size
Outline: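 Myoblasts (C25cl48, HLA-B HiBiT) seeded in medium without dexamethasone, IFN-b 4 ng/ml added except unstimulated columns; 1 hr later compounds pinned (12-pt 1:3, top 46 uM final). Incubated 24 hrs, lysed 10 min, luminescence measured.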

JEG-3 = assay: Primary qHTS to identify gynecologic anti-cancer compounds using libraries of approved drugs and bioactive compounds (AID 1345084); settings: Gynecologic cancer cell panel viability, ATPlite luminescence, 48 h; series mostly up to 57.5 µM; also: nearly all actives have a fitted effect of over 55% in size; also: potency is read from the fitted curve at half-maximal effect
Outline: as §2

[4] = qHTS assay for small molecule activators of the human pregnane X receptor (PXR) signaling pathway (AID 720659; call rule not given here)
[5] = at 45.9 µM (top of the series), tumour line B
[6] = at 45.9 µM (top of the series), tumour line D
[7] = at 46 µM (top of the series), tumour line A
[8] = at 21.2 µM (top of the series), tumour line B
[9] = at 21.2 µM (top of the series), tumour line D

Sequence of Nuclear receptor subfamily 1 group I member 2 (Rattus norvegicus) (Q9R1A7 whole entry, looked up): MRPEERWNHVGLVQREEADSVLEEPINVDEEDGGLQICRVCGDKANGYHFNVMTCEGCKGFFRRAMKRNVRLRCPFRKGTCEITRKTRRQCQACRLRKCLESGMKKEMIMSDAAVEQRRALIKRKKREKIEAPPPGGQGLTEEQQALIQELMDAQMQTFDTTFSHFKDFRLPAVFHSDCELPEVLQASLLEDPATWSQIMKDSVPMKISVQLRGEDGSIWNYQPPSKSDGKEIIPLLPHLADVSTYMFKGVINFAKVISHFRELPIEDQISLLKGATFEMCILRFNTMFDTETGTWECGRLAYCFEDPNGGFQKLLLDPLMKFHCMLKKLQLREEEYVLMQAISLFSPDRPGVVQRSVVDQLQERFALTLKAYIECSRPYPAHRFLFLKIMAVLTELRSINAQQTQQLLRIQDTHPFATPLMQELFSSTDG

## COc1ccccc1N1CCNCC1
UISO
  Potency: inactive
WaGa
  Potency: inactive
C33A
  Potency: inactive
CAOV3
  Potency: inactive
CASKI
  Potency: inactive
Es-2
  Potency: inactive
HeLa
  Potency: inactive
Hek293T
  Potency: inactive
OV90
  Potency: inactive
PA-1
  Potency: inactive
SKOV3
  Potency: inactive
Tov-21-G
  Potency: inactive
Tov112D
  Potency: inactive
[1]; [5]
  activity, negative = cell killing: -16.5% (inactive)
[1]; [6]
  activity, negative = cell killing: -3.17% (inactive)
[1]; [7]
  activity, negative = cell killing: -37.1% (inactive)
astro
  Potency: inactive

## C=C(C)[C@H]1Cc2c(ccc3c2O[C@@H]2COc4cc(OC)c(OC)cc4[C@@H]2C3=O)O1
C33A
  Potency: 708 nM (active)
CASKI
  Potency: 1.26 µM (active)
Hek293T
  Potency: 0.891 µM (active)
PA-1
  Potency: 1.26 µM (active)
SKOV3
  Potency: 282 nM (active)
Tov-21-G
  Potency: 3.98 µM (active)
Tov112D
  Potency: 1.78 µM (active)
astro
  Potency: 0.562 µM (active)
[2]
  max response: -14.4% (inactive)

## Cc1sc2c(c1C)C(c1ccc(Cl)cc1)=N[C@@H](CC(=O)OC(C)(C)C)c1nnc(C)n1-2
WaGa
  Potency: 2.35 µM (active)
[3]
  Potency: inactive

## NCC1(CC(=O)O)CCCCC1
UISO
  Potency: inactive
WaGa
  Potency: inactive
C33A
  Potency: inactive
CAOV3
  Potency: inactive
CASKI
  Potency: inactive
Es-2
  Potency: inactive
HeLa
  Potency: inactive
Hek293T
  Potency: inactive
OV90
  Potency: inactive
PA-1
  Potency: inactive
SKOV3
  Potency: inactive
Tov-21-G
  Potency: inactive
Tov112D
  Potency: inactive
[1]; [8]
  activity, negative = cell killing: -18.9% (inactive)
[1]; [9]
  activity, negative = cell killing: -10.4% (inactive)
[1]; at 21.3 µM (top of the series), tumour line A
  activity, negative = cell killing: -25.7% (inactive)
astro
  Potency: inactive

## N#CC(C#N)=Cc1ccc(O)c(O)c1
WaGa
  Potency: 13.3 µM (active)
C33A
  Potency: inactive
CAOV3
  Potency: inactive
CASKI
  Potency: inactive
Es-2
  Potency: inactive
HeLa
  Potency: inactive
Hek293T
  Potency: inactive
OV90
  Potency: inactive
SKOV3
  Potency: inactive
Tov112D
  Potency: inactive

## CCC(=O)C(CC(C)N(C)C)(c1ccccc1)c1ccccc1 (configuration not stated)
C33A
  Potency: inactive
Es-2
  Potency: inactive
HeLa
  Potency: inactive
Hek293T
  Potency: inactive
JEG-3
  Potency: inactive
PA-1
  Potency: inactive
Tov-21-G
  Potency: inactive
Tov112D
  Potency: inactive
astro
  Potency: inactive

## C=C1C[C@@H]2[C@H](CC[C@]3(C)C(=O)CC[C@@H]23)[C@@]2(C)C=CC(=O)C=C12
UISO
  Potency: inactive
C33A
  Potency: inactive
CASKI
  Potency: inactive
HeLa
  Potency: inactive
SKOV3
  Potency: inactive
Tov112D
  Potency: inactive
[1]; tumour line A
  Potency: 12.6 µM (active)

## CC(C)=CCOc1c2occc2cc2ccc(=O)oc12
UISO
  Potency: inactive
WaGa
  Potency: inactive
C33A
  Potency: inactive
CAOV3
  Potency: inactive
CASKI
  Potency: inactive
Es-2
  Potency: inactive
Hek293T
  Potency: inactive
OV90
  Potency: inactive
PA-1
  Potency: inactive
Tov-21-G
  Potency: inactive
Tov112D
  Potency: inactive
[1]; [5]
  activity, negative = cell killing: -6.14% (inactive)
[1]; [6]
  activity, negative = cell killing: -22.8% (inactive)
[1]; tumour line A
  Potency: 17.8 µM (active)
astro
  Potency: inactive

## CNC(=O)N1N=C(c2ccc(N)cc2)c2cc3c(cc2CC1C)OCO3 (configuration not stated)
WaGa
  Potency: 16.6 µM (active)
C33A
  Potency: inactive
Es-2
  Potency: inactive
JEG-3
  Potency: inactive
PA-1
  Potency: inactive
Tov-21-G
  Potency: inactive

## C[C@]12C/C(=C/O)C(=O)C[C@@H]1CC[C@@H]1[C@@H]2CC[C@@]2(C)[C@H]1CC[C@]2(C)O
C33A
  Potency: inactive
CAOV3
  Potency: inactive
CASKI
  Potency: inactive
Es-2
  Potency: inactive
HeLa
  Potency: inactive
Hek293T
  Potency: inactive
OV90
  Potency: inactive
PA-1
  Potency: inactive
SKOV3
  Potency: inactive
Tov-21-G
  Potency: inactive
Tov112D
  Potency: inactive
[1]; [5]
  activity, negative = cell killing: -10.4% (inactive)
[1]; [6]
  activity, negative = cell killing: -15.9% (inactive)
astro
  Potency: inactive
[2]
  max response: -5.34% (inactive) and -0.621% (inactive)
[4]
  outcome: inactive

## Nc1ccncc1
UISO
  Potency: inactive
WaGa
  Potency: inactive
C33A
  Potency: inactive
CAOV3
  Potency: inactive
CASKI
  Potency: inactive
Es-2
  Potency: inactive
HeLa
  Potency: inactive
Hek293T
  Potency: inactive
OV90
  Potency: inactive
PA-1
  Potency: inactive
SKOV3
  Potency: inactive
Tov-21-G
  Potency: inactive
Tov112D
  Potency: inactive
[1]; [5]
  activity, negative = cell killing: -0.63% (inactive)
[1]; [6]
  activity, negative = cell killing: -4.86% (inactive)
[1]; [7]
  activity, negative = cell killing: -29.8% (inactive)
[2]
  max response: -1.96% (inactive)
[4]
  outcome: inactive

## Oc1ccc(Cl)cc1Cc1ccccc1
UISO
  Potency: 34.7 µM (active)
C33A
  Potency: inactive
CAOV3
  Potency: inactive
CASKI
  Potency: inactive
Es-2
  Potency: inactive
HeLa
  Potency: inactive
Hek293T
  Potency: inactive
PA-1
  Potency: inactive
SKOV3
  Potency: inactive
Tov-21-G
  Potency: inactive
Tov112D
  Potency: inactive
[1]; [5]
  activity, negative = cell killing: -24.8% (inactive)
astro
  Potency: 35.5 µM (active)
[2]
  max response: 0.0184% (inactive) and 1.61% (inactive)

## CN(C)[C@@H]1C(=O)C(C(N)=O)=C(O)[C@@]2(O)C(=O)C3=C(O)c4c(O)cccc4[C@@](C)(O)[C@H]3C[C@@H]12
UISO
  Potency: inactive
WaGa
  Potency: inactive
C33A
  Potency: inactive
CAOV3
  Potency: inactive
CASKI
  Potency: inactive
Es-2
  Potency: inactive
HeLa
  Potency: inactive
Hek293T
  Potency: inactive
OV90
  Potency: inactive
PA-1
  Potency: inactive
SKOV3
  Potency: inactive
Tov-21-G
  Potency: inactive
Tov112D
  Potency: inactive
[1]; [8]
  activity, negative = cell killing: -16.2% (inactive)
[1]; [9]
  activity, negative = cell killing: -21.5% (inactive)
astro
  Potency: inactive

## Oc1cc(Cl)ccc1Oc1ccc(Cl)cc1Cl
UISO
  Potency: 44.2 µM (active)
WaGa
  Potency: 55.6 µM (active)
C33A
  Potency: 28.2 µM (active) and inactive
CAOV3
  Potency: inactive
CASKI
  Potency: 39.8 µM (active) and inactive
Es-2
  Potency: inactive
HeLa
  Potency: 44.7 µM (active) and inactive
Hek293T
  Potency: inactive
OV90
  Potency: inactive
PA-1
  Potency: inactive
SKOV3
  Potency: 35.5 µM (active) and inactive
Tov-21-G
  Potency: inactive
Tov112D
  Potency: inactive
[1]; [7]
  activity, negative = cell killing: -27.9% (inactive)
[2]
  max response: -4.24% (inactive)
[4]
  outcome: inactive
